Bioassay records from PubChem.
ELG1 DNA repair – inhibitors of ELG1-dependent DNA repair in HEK293T cells; HEK293T ELG1-luciferase reporter, luminescence, 16 h; DNA damage induced by 5-fluorouridine; Potency, µM (doses to about 46.1 µM), usual class: inhibitors; 330,000 compounds, 2.3% hits; note: nearly all actives have a fitted effect of over 55% in size
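5-Fluorouridine DNA damage + compound/DMSO, 2,000 cells/well, 16 h, 37 °C/5% CO2. ONE-Glo, 30 min RT, luminescence. Readout = decrease in reporter signal.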
FBPA coupling cs – inhibits coupling enzyme system, counter-screen for aldolase hits | coupling enzyme system counterscreen, AmpLite Red fluorescence | activity change, negative = inhibition, % at 58.2 µM, hits read low | 290,000 compounds, 0.67% hits; in the data active = activity change below about -30%
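Final compound at 57.5 uM, incubated 10 min at RT with coupling enzyme reagent (glyceraldehyde-3-phosphate), then 20 min with substrate and AmpLite Red detection. Fluorescence read at 525/598 nm; tests interference with the coupling assay, not aldolase inhibition.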
Sfp PPTase inh – blocks B. subtilis Sfp PPTase activity. Biochemical Sfp PPTase activity, qHTS. Q9F4F7. AID 1490. 310,000 compounds, 3.5% hits. Potency, µM, actives largely listed as inhibitors;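 note: the enzyme is Sfp with the accession as filed and its product quenches rhodamine fluorescence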
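Fluorescence-quenching assay with 15 nM Sfp, 5 uM rhodamine-CoA and 12.5 uM BHQ-2-labelled ybbR peptide in pH 7.6 Hepes/MgCl2 buffer. Enzyme was pre-incubated with compound for 15 min at room temperature. Rate was taken from the 30-min fluorescence change (525/598 nm).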
Giardia kill – kills Giardia lamblia | Giardia lamblia trophozoite viability | activity change, % at 7.66 µM, hits read low | 340,000 compounds, 0.15% hits | AID 540267; in the data active = activity change below about -80%; inconclusive = between about -30% and that limit;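 note: parasites exposed to compound for two days anaerobically before the ATP read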
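Viability, read as ATP luminescence: trophozoites at 100 cells/well, compound added, 48 hrs anaerobic at 37 deg C, then 15-30 min room-temperature development before reading.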
A number is an active result; i = inactive; ? = inconclusive; nt = no result given; ! = not confirmed by another sample. Hits are enriched below; roughly 5.5% of the tested compounds scored in any of these assays. Unless noted, calls come from the whole dose curve; as a rule, active = well fitted curve in the direction sought with a large enough effect; inconclusive = small, poorly fitted or top-dose-only effect, or another doubt; inactive = no such curve, though single readings can be large; an effect the other way counts as inactive or inconclusive.

SMILES	ELG1 DNA repair	FBPA coupling cs	Sfp PPTase inh	Giardia kill
C[C@@]12CC[C@H]3[C@@H](CC[C@@H]4C[C@H]5S[C@H]5C[C@]43C)[C@H]1CC[C@H]2O	nt	i	i	nt
S=c1[nH]c2cc(Br)cnc2[nH]1	i	i	22µM	i
C=CC[C@@H](CC(=O)N(CCO)Cc1ccccc1)C(=O)NC[C@@H](OC(=O)[C@@H](CC=C)CC(=O)OC(C)(C)C)c1ccccc1	20.6µM	nt	nt	i
Cc1cccc(N2C(=O)NC(=O)/C(=C/c3ccc(N4CCOCC4)cc3)C2=O)c1	?	i	50µM	i
CC(=O)O[C@H](CC(=O)O)C[N+](C)(C)C	i	i	i	i
C=CCSC1=N/C(=C\c2cc(OC)c3c(c2)OCO3)C(=O)S1	i	i	17.8µM	i
CC1(C)S[C@@H]2[C@H](N)C(=O)N2C1C(=O)O (stereo partly specified)	nt	i	14µM	nt
O=C1NC(=O)C2(Cc3ccccc3N3CCCC32)C(=O)N1Cc1ccccc1 (stereo unspecified)	i	i	56µM	i
ClC1=C(Cl)C2(Cl)C3C4CC(C5OC45)C3C1(Cl)C2(Cl)Cl (stereo unspecified)	nt	i	i	nt
CCCCC(C#N)(Cn1cncn1)c1ccc(Cl)cc1 (stereo unspecified)	nt	i	i	nt
O=C(CCN1CCN(CCO)CC1)N1c2ccccc2Sc2ccc(C(F)(F)F)cc21	i	i	i	i
O=C(O)c1ccccc1-c1c2cc(Br)c(=O)cc-2oc2[c]([Hg])c(O)c(Br)cc12	nt	i	2µM!	nt
CNCC/C=C\c1cccnc1	nt	i	i	nt
COc1ccc(CC2NC[C@H](O)[C@H]2OC(C)=O)cc1 (stereo partly specified)	nt	i	i	nt
O=C(O)c1cccc2c1NC(C(=O)O)C1CC(Sc3ccccc3[N+](=O)[O-])C(Cl)C21 (stereo unspecified)	i	i	25µM	i
O=C1CN=C(c2ccccc2Cl)c2cc(Br)ccc2N1	nt	nt	nt	i
CCOc1ccc(-n2c(O)c(C=Nc3ccc(N(CC)CC)cc3)c(=O)[nH]c2=O)cc1	i	i	?	i
c1ccc2sc(C3(NCC4CC4)CCCCC3)cc2c1	nt	nt	i	nt
C1=NCCc2c1[nH]c1ccccc21	nt	nt	nt	i
COc1cc(/C=C(/C)[N+](=O)[O-])ccc1OCc1ccccc1Cl	?	i	14µM	i
COc1cc(C(C#N)N2CCOCC2)ccc1O (stereo unspecified)	?	-35	i	i
CN1C[C@@H](CO)C=C2c3cccc4[nH]cc(c34)CC21 (stereo partly specified)	nt	i	i	i
CCOC(=O)CCN(SN(C)C(=O)Oc1cccc2c1OC(C)(C)C2)C(C)C	nt	i	i	nt
c1cc[n+]2c(c1)-c1cccc[n+]1CC2	nt	-35	i	nt
CC1=NCCc2c1[nH]c1cc(O)ccc21	i	i	79µM!	i
SMILES	ELG1 DNA repair	FBPA coupling cs	Sfp PPTase inh	Giardia kill
O[C@@H](Cc1ccncc1)C(Cl)(Cl)Cl	nt	i	i	nt
Cc1ccc(-n2c(O)c(/C=C/C=Nc3ccccc3)c(=O)[nH]c2=O)cc1	i	i	i	i
O=c1c(O)c(-c2ccc(O)c(O)c2)oc2c(O)c(O)cc(O)c12	nt	-57	i	nt
CC[C@@]1(C(=O)OC)N[C@H](CN(C)C(=O)c2ccc(C(C)(C)C)cc2)[C@@H]2C(=O)N(Cc3ccccc3)C(=O)[C@@H]21	12µM	nt	nt	i
O=P(c1ccccc1)(c1ccccc1)N1CC2(CC2)CC(O)(c2ccccc2)C1 (stereo unspecified)	nt	i	i	nt
O=C1NC(=O)N(c2ccccc2)C(=O)/C1=C\c1ccccc1[N+](=O)[O-]	?	i	22µM	i
CCOc1cc(OP(=S)(OC)OC)nc(CC)n1	nt	i	?	nt
O=Cc1ccc(O)c(O)c1	i	i	32µM	i
C[C@H]1CCCC(=O)CCC/C=C/c2cc(O)cc(O)c2C(=O)O1	21µM	i	i	i
O=C1NC(=O)N(c2ccc(Cl)cc2)C(=O)/C1=C/c1coc2ccc(O)cc2c1=O	i	i	45µM	i
COC(=O)C12C/C=C\Cc3ccccc3[C@@H]1CNC2=O (stereo partly specified)	nt	i	i	nt
CC(C)C1C(=O)N2CCCC2[C@]2(O)O[C@@](NC(=O)[C@@H]3C=C4c5cccc6[nH]cc(c56)C[C@H]4N(C)C3)(C(C)C)C(=O)N12 (stereo partly specified)	nt	-34.0	i	nt
COc1cc2c(cc1OC)C(C(=O)N1CCC3(CC1)OCCO3)C(c1ccccc1F)N(C)C2=O (stereo unspecified)	18µM	i	i	i
CN1C[C@H](CO)C=C2c3cccc4[nH]cc(c34)C[C@H]21	i	i	?	i
